# Hits are enriched below; roughly 5.4% of the tested compounds scored in any of these assays.
# Calb FLC – C. albicans growth inhibition with fluconazole, primary screen, CaCi-2 strain, Alamar Blue fluorescence; growth inhibition, % (test concentration not listed); actives 0.57% (n = 300,000); C. albicans CaCi-2 (fluconazole-resistant clinical isolate) + fluconazole, 48 h;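 active = growth inhibition above about 58% in most replicates, limit read from the data, passing the limit was not always enough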;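 note: all wells also contain fluconazole at 8 µg/ml as a sub-toxic cotreatment; 0% = median of DMSO wells and 100% = median of geldanamycin control wells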
# MPTP block – mitochondrial permeability transition pore inhibitors, primary screen, biochemical, isolated mouse mitochondria, absorbance; Ca2+ swelling absorbance, 30 min; inhibition, % at 10 µM; actives 1.4% (n = 360,000);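 active = inhibition of 50% or more, scaled per plate between neutral and stimulator controls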;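 note: 0% = DMSO wells given calcium and 100% = 1 mM EGTA wells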
# Mdm2-MdmX inh – inhibitors of human Mdm2-MdmX association, primary screen, cell-based, luminescence, split luciferase, SaOS-2, uHTS; Protein Mdm4 (Homo sapiens) + E3 ubiquitin-protein ligase Mdm2 (Homo sapiens), …; SaOS-2 split-luciferase Mdm2/MdmX complementation; inhibition, % at 8 µM; actives 3% (n = 330,000); AID 485346, 2010;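 active = inhibition of at least 50% at 8 µM in the primary screen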
# Target sequence (O15151 whole entry, looked up): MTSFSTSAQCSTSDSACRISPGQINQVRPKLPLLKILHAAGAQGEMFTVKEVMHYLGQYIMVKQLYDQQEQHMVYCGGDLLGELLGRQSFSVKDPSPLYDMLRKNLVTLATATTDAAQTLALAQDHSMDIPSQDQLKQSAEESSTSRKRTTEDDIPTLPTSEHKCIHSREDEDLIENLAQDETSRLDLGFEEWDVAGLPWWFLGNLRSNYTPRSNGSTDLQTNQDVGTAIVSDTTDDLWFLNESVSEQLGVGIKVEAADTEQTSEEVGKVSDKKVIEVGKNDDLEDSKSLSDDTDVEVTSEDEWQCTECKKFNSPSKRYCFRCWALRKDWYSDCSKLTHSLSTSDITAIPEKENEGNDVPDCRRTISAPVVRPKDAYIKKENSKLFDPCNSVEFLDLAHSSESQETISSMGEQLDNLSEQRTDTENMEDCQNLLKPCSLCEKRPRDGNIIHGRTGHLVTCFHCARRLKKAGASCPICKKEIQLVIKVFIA
# Target sequence (Q00987 whole entry, looked up): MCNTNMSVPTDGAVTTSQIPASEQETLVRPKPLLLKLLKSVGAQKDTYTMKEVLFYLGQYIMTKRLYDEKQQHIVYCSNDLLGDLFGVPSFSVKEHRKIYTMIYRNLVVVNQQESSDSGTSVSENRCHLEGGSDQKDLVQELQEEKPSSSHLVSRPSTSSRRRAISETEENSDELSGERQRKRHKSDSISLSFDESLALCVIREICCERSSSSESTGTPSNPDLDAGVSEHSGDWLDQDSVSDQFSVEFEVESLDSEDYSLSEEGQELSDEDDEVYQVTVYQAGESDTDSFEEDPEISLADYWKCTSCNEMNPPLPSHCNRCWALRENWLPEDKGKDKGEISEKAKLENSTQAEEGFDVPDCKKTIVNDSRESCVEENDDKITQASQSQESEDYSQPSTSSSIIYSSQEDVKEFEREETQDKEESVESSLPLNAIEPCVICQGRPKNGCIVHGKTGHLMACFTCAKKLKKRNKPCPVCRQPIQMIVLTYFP
# Beta cell apopt – inhibitors of cytokine-induced beta cell apoptosis, primary screen, luminescence. INS-1E cytokine-induced death, ATP luminescence, 48 h; percent of positive-control rescue, neutral wells zero. protection from apoptosis, % (concentration not given with the values). actives 0.8% (n = 300,000). AID 435005, 2010;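 active = Every replicate reaches about 75%, or at least half do and their mean reaches it too, limit read from the data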;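 note: 0% = cytokine-treated negative control wells and 100% = positive control rescue; higher means more ATP so stronger rescue from cytokine killing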
# CSC inhib – cancer stem cell viability inhibitors, primary screen, luminescence; cancer stem cell-like cells viability; inhibition, % at 7.5 µM; AID 2717, 2010; actives 1.1% (n = 300,000); in the data active = inhibition above about 75%; tested in HMLE shEcad cells
# SKKanGAS inh – S. pyogenes SKKanGAS growth inhibitors in kanamycin, primary screen, streptokinase expression inhibitor project, SKKanGAS strain, BacTiter-Glo luminescence; inhibition, % at 7.5 µM; 6 h; actives 1.3% (n = 300,000);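 active = mean replicate score, as percent of positive control median, at least 50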;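 note: strain carries kanamycin resistance gene driven by streptokinase promoter and grows in 40 µg/ml kanamycin; loss of luminescence reflects streptokinase promoter inhibition or plain growth inhibition; 0% = median of DMSO wells and 100% = positive control at its reference dose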
# * hit, by the source's call; ? = inconclusive; · = no result given.
SMILES,Calb FLC,MPTP block,Mdm2-MdmX inh,Beta cell apopt,CSC inhib,SKKanGAS inh
Cc1ccc(S(C)(=O)=O)cc1C(=O)Nc1cccc(S(=O)(=O)N2CCCCCC2)c1,·,0.6,-3.9,-2.2,1.2,·
CN(C)CCCN(Cc1ccc2c(c1)OCO2)C(=O)NC1CCCCC1,-25.9,1.5,-24.0,-13.6,-15.8,1.2
Clc1cccc(Cl)c1CSc1nnc(/C=C/c2ccccc2)o1,-0.9,-2.9,42.9,7.7,19.4,53.7*
O=C(COc1ccc2ccccc2c1)NC1CC1,3.3,20.4,-38.4,2.1,-2.7,-4.4
Oc1c(Br)cc(/C=N/n2c(-c3ccccc3)n[nH]c2=S)c(Br)c1O,-3.5,·,·,8.5,106.1*,3.0
CCOC(=O)C1CCN(C(=O)COC(=O)c2oc3ccc(OC)cc3c2C)CC1,·,0.2,-18.2,·,·,·
CC(C)C(C(=O)NCC1CCCO1)N(Cc1cccs1)C(=O)CNS(=O)(=O)c1ccccc1 (configuration not stated),2.7,3.1,15.2,-4.6,-20.2,0.7
O=S(=O)(Nc1cccc(-c2ccc3nncn3n2)c1)c1cccc(F)c1,-0.4,-0.4,8.6,2.2,-3.8,12.5
O=C(Nc1cc2c(cc1Cl)OCCCO2)c1ccco1,-10.8,0.1,-101.2,-2.8,0.9,-2.0
COc1cccc(OC)c1C(=O)NC(=S)NNC(=O)[C@H]1C[C@@H]1c1ccccc1,-6.8,0.5,40.4,·,·,79.0*
CC(C)C[C@H]1CN=C(Nc2ccccc2)N1CCc1ccc(F)cc1,·,0.8,28.6,90.3*,1.2,·
Cc1ccc(-c2cc(-c3ccccc3)nc(NN)n2)cc1,8.5,0.0,44.0,1.1,82.7*,42.9
Cc1ccc(-c2c3c(nc4sc(C(N)=O)c(N)c24)CCCC3)o1,38.4,-0.5,28.0,-3.6,-1.1,7.1
O=C1/C(=C/c2ccc(O)cc2)CCc2ccc([N+](=O)[O-])cc21,-10.8,5.1,-3.4,-10.7,16.8,8.6
COC(=O)c1cc(S(=O)(=O)n2nc(C)c(Br)c2C)c(Cl)cc1Cl,48.9,-3.8,33.7,10.1,45.4,72.0*
Brc1ccc(CN2CCN(Cc3c[nH]c4ccccc34)CC2)cc1,3.2,2.6,39.5,88.1*,6.4,-0.1
Cc1ccc2c(c1)[C@@H]1CN(C)CC[C@@H]1N2S(=O)(=O)c1ccc([N+](=O)[O-])cc1,-2.3,1.0,4.5,13.3,-3.7,-1.4
O=C(Oc1ccc(Cl)c2cccnc12)c1ccco1,-3.5,-2.6,23.1,0.7,2.4,86.6*
COc1cc(/C=N/NS(=O)(=O)c2ccc3ccccc3c2)ccc1OCc1ccc(C(=O)O)cc1,-3.8,2.9,49.8,2.1,11.8,54.8*
COc1ccc(CCNC(=O)CN2C(=O)COc3ccc(S(=O)(=O)N4CCOCC4)cc32)c(OC)c1,18.4,-1.2,-0.1,-2.7,5.4,5.4
Cc1cc(C)c[n+](C(C)C(=O)c2ccc(-c3ccccc3)cc2)c1 (configuration not stated),-15.7,1.9,15.2,93.0*,27.6,-8.1
O=C(/C=C/c1ccccc1Cl)c1ccccc(=O)c1O,6.6,2.7,·,60.2,107.7*,90.1*
Cc1ccc(-n2nnnc2C(Cl)(Cl)c2nnnn2-c2ccc(C)cc2)cc1,103.2*,-3.5,-19.2,0.4,52.7,-19.0
O=C(NC(=S)NNC(=O)[C@H]1C[C@@H]1c1ccccc1)c1cccc(F)c1,61.5,7.5,10.1,10.5,17.6,99.2*
Clc1ccccc1CN(Cc1ccccc1)c1ncnc2nc[nH]c12,6.4,1.4,8.8,-3.2,50.8,50.8*
SMILES,Calb FLC,MPTP block,Mdm2-MdmX inh,Beta cell apopt,CSC inhib,SKKanGAS inh
CCOc1ccccc1/C=N/Nc1ccnc(=O)[nH]1,-10.5,-0.5,-2.3,21.4,-6.1,-1.5
O=C(C[n+]1ccccc1)N/N=C/c1cc(Br)cc(Br)c1O,13.7,-2.4,21.3,-18.4,15.2,102.5*
Nc1ccc(N=Nc2ccccc2)c2ccccc12,17.0,1.4,30.3,9.3,81.2*,86.1*
CC(C(=O)N1CCc2ccccc21)n1cnc2c1c(=O)n(C)c(=O)n2C (configuration not stated),·,-0.7,21.1,3.3,·,·
CCOC(=O)NC1CCc2cc(OC)c(OC)c(OC)c2-c2ccc(SC)c(=O)cc21 (configuration not stated),·,-0.5,·,·,·,·
Cc1ccccc1CSc1ccc(-c2ccc3c(c2)OCO3)nn1,-34.4,1.2,-137.8,-3.6,87.4*,-9.0
Cc1cccc(C(=O)NC(=S)NNC(=O)COc2ccc(Cl)cc2)c1,?,10.9,24.1,·,·,61.8*
O=c1cc(NS(=O)(=O)c2ccccc2)nc(SCc2ccc(Cl)cc2)[nH]1,·,3.4,·,5.3,88.0*,·
O=C(CNC(=O)c1ccccc1Br)N/N=C/c1cc(Br)ccc1O,-4.0,3.4,36.4,42.8,31.5,72.8*
CCN(c1ccccc1)S(=O)(=O)c1ccc(NC(=S)NC(=O)c2ccc(Br)o2)cc1,6.7,-7.9,0.6,-1.9,4.9,7.0
CCOc1ccc(C(c2c(NC(=O)c3ccccc3)sc(C)c2C)N2CCN(CCO)CC2)cc1 (configuration not stated),-4.3,-0.1,15.4,3.0,29.4,-3.2
COc1ccc(C(=O)CCN2CCN(c3ccccc3F)CC2)cc1,-1.1,3.4,1.3,-11.6,?,-10.7
O=C(COc1ccc(-c2ccccc2)cc1)N/N=C/c1ccccc1Br,-7.2,10.0,-4.8,-7.5,30.6,19.1
C/C(=N\Nc1nc(C)cc(-c2ccccc2)n1)c1ccccc1,5.8,0.7,8.8,82.0*,-12.9,-5.4
CCc1c(C#N)c(SCCC(=O)Nc2cccc(OC)c2)nc2c1C(=O)CC(C)(C)C2,14.5,2.4,30.6,-6.9,25.0,15.7
CCOc1ccccc1NC(=O)CCSc1nc2n[nH]c(C)c2c(=N)n1-c1ccccc1Cl,0.8,5.7,28.0,8.7,12.8,-1.2
CCN(CC)c1ccc2cc(S(=O)(=O)c3ccc(C)cc3)c(=O)oc2c1,101.3*,20.4,18.9,9.0,98.5*,-6.6
CC(C(Sc1ccccc1N)c1ccccc1)[N+](=O)[O-] (configuration not stated),-1.8,4.4,36.1,-1.8,93.8*,4.5
CN(CCC#N)C(=O)COC(=O)c1ccc(Cl)cc1O,-0.7,0.7,7.9,-1.9,-11.6,-2.8
C/C(=N\NC(=O)c1nnn(-c2nonc2N)c1-c1ccc(Cl)c(Cl)c1)c1ccncc1,-24.0,0.3,25.4,4.6,-3.0,-7.5
O=C(c1cc(-c2ccncc2)nc2ccc(Br)cc12)N1CCN(c2ccccn2)CC1,-25.3,0.1,-4.1,0.5,36.8,7.9
N#CC1=C(N)Oc2cc(N)ccc2C1c1cccc(Br)c1 (configuration not stated),-4.2,1.2,42.0,3.1,82.4*,5.4
